In the library only some 2.9% were active in any assay of this set; here they are far more common.
CF NFkB inh: inhibitors of cystic fibrosis induced NF-kB; KKLEB NF-kB-GFP reporter, PAF-induced, GFP fluorescence overnight; inhibition, % at 5 µM; hit rate 0.86% among 360,000;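 active = at least 50% inhibition at 5 µM, scaled per plate between neutral and stimulator controls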;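 also: PAF is a Pseudomonas aeruginosa culture filtrate used as stimulus; plate controls were PAF-stimulated DMSO wells for no effect and unstimulated DMSO wells for full effect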
HIF-2a block: inhibitors of HIF-2a; 786-0 RCC cells HIF-2a reporter, luciferase luminescence, overnight; inhibition, % at 18.8 µM; hit rate 0.72% among 360,000; AID 624352;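 active = inhibition of the luminescence signal of 40% or more relative to plate controls, in a single-dose primary screen at 18.75 µM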
EBV LMP1 NFkB: inhibitors of Epstein-Barr LMP1-induced NF-kappaB reporter. hit rate 0.69% among 350,000. inhibition, % at 12.5 µM. LMP1-induced NF-kappaB luciferase reporter cells, luminescence. AID 504558; in the data active = inhibition above about 41%;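 also: 0% = neutral control wells and 100% = reference inhibitor control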
Peg3 promoter: inhibitors of Peg3 promoter; HeLa PEG-Prom luciferase reporter, luminescence, overnight; inhibition, % at 20 µM; hit rate 1.7% among 360,000;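 active = inhibition of at least 50% at 20 µM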
KKLEB cytotox: counter-screen for CF NF-kB inhibitors: cytotoxicity | hit rate 0.36% among 360,000 | KKLEB CF airway cells viability, ATPlite luminescence, overnight; hits give low values; cells stimulated with P. aeruginosa culture filtrate | activity change (cytotoxicity), % at 5 µM;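 active = corrected activity change at or below -50% at 5 µM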
Shn3 3UTR inh: inhibitors of Schnurri-3 3'UTR reporter in osteoblasts. Clone20 osteoblast Shn3 3'UTR firefly luciferase, 24 h. inhibition, % at 12.5 µM. hit rate 0.52% among 360,000. AID 588674;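 active = mean inhibition of at least 75% with every replicate also reaching 75%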;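 also: 0% = median of neutral control wells and 100% = pilot-screen positive control compound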
An asterisk follows results filed as active; nt = not tested or not shown.

SMILES	CF NFkB inh	HIF-2a block	EBV LMP1 NFkB	Peg3 promoter	KKLEB cytotox	Shn3 3UTR inh
Cc1ccc(O)c(-c2cc(C(=O)Nc3ccc(S(=O)(=O)N4CC(C)OC(C)C4)cc3)[nH]n2)c1 (centres undefined)	-5	-4	-9	55*	9	63
Cc1ccc(S(=O)(=O)N2[C@@H](CO)CO[C@H]2CC(=O)c2cccc3ccccc23)cc1	nt	-15	nt	nt	nt	nt
CC1CCCCC12NC(=O)N(CC(=O)NCc1ccco1)C2=O (centres undefined)	12	6	-1	4	3	-3
O=[N+]([O-])c1cccc(N2Cc3ccccc3C2)c1	-14	-155	-16	-97	0	12
Cc1occc(=O)c1OC(=O)Nc1ccc(Cl)c(Cl)c1	77*	-94	17	-5	-65*	4
CN1CCN(c2ccc(NC(=O)c3ccc(-c4ccc(Cl)cc4)o3)cc2)CC1	-76	-35	1	98*	-22	8
Cc1cc(Br)c(OCc2ccc(C(=O)N/N=C/c3ccc[nH]3)cc2)c(Br)c1	71*	8	-16	100*	-85*	97*
CC(C)(C)C(=O)Nc1nnc(SCC(=O)Nc2ccc3c(c2)OCO3)s1	2	19	46*	10	-9	19
CNC1(C)[C@H]2CC[C@H](C2)C1(C)C (some centres undefined)	-24	-3	81*	-6	-10	16
CC(C)(C)OC(=O)C[C@H]1C/C=C\C[C@H](CC(=O)NCCO)C(=O)NC[C@H](c2ccccc2)OC1=O	3	10	1	-21	3	-5
CCC1CSC(Nc2ccc(C(=O)/C=C/c3ccc(OC)c(OC)c3)cc2)=N1 (centres undefined)	14	27	20	91*	-7	87*
S=C1SCN(Cc2ccccn2)CN1Cc1ccco1	-4	-22	25	29	11	2
CC1/C(=N/O)CC(c2ccccc2)NC1c1ccccc1 (centres undefined)	0	17	4	14	-5	-1
Nc1ccc2nc(CCc3ccccc3)[nH]c2c1	11	-100	59*	-113	9	-71
Cc1cc(NC2CCCCC2)nc(NCc2ccccc2)n1	9	5	13	65*	-9	78
Cc1cc(C)cc(NC(=O)/C(C#N)=C/c2cn(CC(=O)NCc3ccco3)c3ccccc23)c1	70*	14	-2	74*	-72*	73
O=C(NCc1ccccc1)C(C1CC1)n1c(=O)c(-c2ccco2)nc2ccccc21 (centres undefined)	nt	3	nt	nt	nt	nt
COc1cccc(CN2CCC2(C)C(=O)Nc2cccc(Oc3ccccc3)c2)c1OC (centres undefined)	0	13	nt	13	-1	26
N#Cc1ccc(NC(=O)Nc2cccc(C#N)c2)cc1	3	-51	4	28	-6	12
CC(=O)NC(c1ccc(C)cc1)c1cc([N+](=O)[O-])c2cccnc2c1O (centres undefined)	11	24	26	54*	7	45
NC(c1cccc(F)c1)c1nc(-c2ccc(Cl)cc2)cs1 (centres undefined)	-11	-81	nt	-54	7	-5
COC(=O)[C@@]12C[C@@H](CC(=O)N3CCSCC3)C(=O)N(Cc3cccc4ccccc34)C1=CCC(C)(C)C2	nt	-4	nt	nt	nt	nt
COc1cc(C2=NOC(C(=O)Nc3cc(C)on3)C2)cc(OC)c1OC (centres undefined)	-3	18	-4	18	0	-5
NC(=O)c1oc2ccccc2c1NC(=O)c1ccc([N+](=O)[O-])o1	62*	16	4	109*	-24	58
COc1ccc(-c2cn(Cc3ccc(C(N)=O)cc3)c(-c3ccncc3)n2)cc1	-3	-232	-11	-245	12	-79
SMILES	CF NFkB inh	HIF-2a block	EBV LMP1 NFkB	Peg3 promoter	KKLEB cytotox	Shn3 3UTR inh
c1ccc(CN2CCC(Nc3nc(-c4ccccc4)nc4ccccc34)CC2)cc1	-5	5	-48	75*	-7	33
CCN(CC)CCNC(=O)C12CC3CC(CC(C3)C1)C2	7	11	-5	6	-11	-5
Cc1cccc(OCC(=O)N2CCc3ccccc3C2)c1C	6	-113	-14	-63	1	8
COc1ccc(C2c3ccc(O)cc3Oc3ncn(CCN4CCOCC4)c(=N)c32)cc1 (centres undefined)	20	24	10	11	-6	4
COc1ccc(NS(=O)(=O)c2ccc(OC)c(NC(=O)CNC(=O)c3ccc(OC)cc3)c2)cc1	-5	14	-1	21	-4	-3
O=C1C=CC(=O)N1c1ccc(OC(F)F)cc1	10	50*	10	104*	-6	91*
CCC(CO)Oc1cc(NCc2ccncc2)c2ncn(C(C)C)c2c1 (centres undefined)	-4	6	3	6	9	-24
COc1ccc2c(-c3ccc(OCCN4CCCCC4)cc3)c(-c3ccccc3OC)sc2c1	31	-8	-47	92*	-22	-1
COc1ccc(/C=C/C(=O)c2c(C)cc(C)[nH]c2=O)c2ccccc12	9	18	11	5	-4	-28
Clc1ccc(-c2ccnc(Oc3ccc4ccccc4c3)n2)cc1	-2	9	57*	30	-2	-7
CNC(=O)c1nnsc1S(=O)c1ccc(Cl)cc1 (centres undefined)	91*	-18	8	103*	-6	97*
Oc1ccc(CCNc2c3ccccc3nc3ccccc23)cc1O	-80	54*	-9	109*	-26	-21
NC(CCc1ccccc1)c1csc(Nc2nncc3ccccc23)n1 (centres undefined)	26	-4	nt	90*	-8	-1
COc1ccc(NC(=O)CC2C(=O)N(c3ccc(F)cc3)C(=S)N2NC(=O)c2ccc(Cl)cc2)cc1 (centres undefined)	-10	3	3	-6	0	-4
O=C(Nc1ccc(S(=O)(=O)NC2=NCCCCC2)cc1)c1ccc(Cl)c([N+](=O)[O-])c1	0	1	0	-3	-3	8
COc1ccccc1CNC(=O)CCC(=O)N1CC(C)Sc2ccccc21 (centres undefined)	13	-2	4	12	0	8
C#CCN(C[C@@H]1[C@@H](OC(=O)NCc2ccccc2F)[C@@H](OC(=O)NCc2ccccc2F)Cn2c(=O)n(CCCCCC)c(=O)n21)S(=O)(=O)c1ccc(C)cc1	17	6	-29	-1	6	19
CC(C)C(Cl)=NOC(=O)Nc1ccc(F)cc1	32	18	5	55*	6	99*
CCn1c(=N)n(CC(=O)c2ccc(Cl)c(Cl)c2)c2ccccc21	8	-136	-45	99*	14	-100
COc1ccc(NS(=O)(=O)c2ccc(OC)c(N(C)S(=O)(=O)c3ccc(Cl)cc3)c2)cc1	17	13	31	35	-16	87*
Cc1cccc(NC(=O)C2CCN(S(=O)(=O)c3cccc4nsnc34)CC2)n1	-7	16	0	15	-1	-2

Screening data (PubChem BioAssay)
